Compounds with a hit are over-represented: about 2.8% of the library has one in this group of screens.
D3 antag = D3 dopamine receptor (human) antagonism; 360,000 tested, 2.5% active; AID 652054; max response, negative = inhibition, %; D3R cells, DiscoveRx beta-arrestin luminescence, antagonist mode; active compounds read low; P35462; in the data active = max response below about -50%; inconclusive = no clear call, values can overlap the other calls
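Cells plated overnight at 1500 cells/well, then exposed to library compounds with dopamine controls for 90 minutes at 37 degrees C. DiscoveRx reagent added for 30–60 minutes at room temperature; luminescence read, quantitative HTS format.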
DRD3 agonist = D3 dopamine receptor (human) agonism; D3R DiscoveRx beta-arrestin cells, luminescence, 90 min; max activation, %; 410,000 tested, 0.58% active; in the data active = max activation above about 30%
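Agonist-mode cell screen: cells plated at 1500/well and incubated overnight at 37 °C, then exposed to library compounds for 90 min at 37 °C. Detection reagent was added for 30–60 min at room temperature, and luminescence was read.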
CBFb RUNX1 block = inhibitors of human CBF-beta and RUNX1 interaction. Potency, µM (top dose mostly 59.8 µM), actives largely listed as inhibitors. AlphaScreen CBFb-His/RUNX1-biotin binding, biochemical. 230,000 tested, under 10 active. Q01196+Q13951
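Compounds were screened at multiple concentrations against a preformed CBF-beta(His)/RUNX1(biotin) complex (30 nM of each) for 15 min at room temperature, followed by 90 min with nickel and streptavidin beads and AlphaScreen reading.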
MBNL1-CUG inh = blocks human MBNL1 binding to CUG repeat RNA; 280,000 tested, 0.036% active; AID 2675; Potency, µM (top dose mostly 57.5 µM), usual class: inhibitors; TR-FRET MBNL1-His/biotin-(CUG)12 binding, 665/545 ratio; active = well fitted inhibition curve with a large enough effect in the signal ratio, with a control signal flat, not every such curve was filed as active; inconclusive = small, poorly fitted or top-dose-only effect, or effect the other way, or a change in a side signal; inactive = no such curve, though single readings can be large or run the other way; the % refers to the signal ratio
Target sequence (Q9NR56 whole entry, looked up): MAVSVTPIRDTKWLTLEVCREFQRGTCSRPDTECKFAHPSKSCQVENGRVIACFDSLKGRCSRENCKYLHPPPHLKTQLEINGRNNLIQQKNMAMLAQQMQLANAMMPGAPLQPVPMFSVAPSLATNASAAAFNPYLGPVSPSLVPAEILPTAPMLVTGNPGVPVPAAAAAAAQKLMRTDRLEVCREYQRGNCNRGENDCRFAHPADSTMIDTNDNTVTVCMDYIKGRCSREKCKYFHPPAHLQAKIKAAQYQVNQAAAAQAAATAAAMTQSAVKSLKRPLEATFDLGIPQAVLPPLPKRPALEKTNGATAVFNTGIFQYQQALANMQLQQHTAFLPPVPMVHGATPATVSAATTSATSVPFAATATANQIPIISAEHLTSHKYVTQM
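TR-FRET between His-tagged MBNL1 and biotin-(CUG)12 RNA, detected with Tb anti-His antibody (0.055 ng/ul) and streptavidin-XL665 (5 nM), 60 min at room temperature. Compounds titrated 92 nM to 58 uM; 665/545 nm ratio normalized to buffer and complex controls.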
a7 integrin act = integrin-mediated muscular dystrophy alleviation activation; alpha7betagal myoblasts, beta-gal FDG fluorescence, 48 h; Potency, µM (doses to about 38.3 µM), usual class: activators; 350,000 tested, 0.064% active; AID 624291; also: nearly all actives have a fitted effect of over 60% in size
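alpha7betagal+/- myoblasts (passage 13, 250/well) treated 48 h at 37C with compounds at 1:260 dilution of DMSO stock. Lysed, then beta-galactosidase activity read as FDG fluorescence (ex 480/em 540) after 30 min, with pre-read for autofluorescence.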
PTHR1 ag = PTHR1 (human) receptor agonism. 410,000 tested, 0.075% active. Potency, µM (titrated, usually from 115 µM), usual class: activators. HEK293 GP2 PTHR1 cells, GloSensor cAMP luminescence, 1 h. Q03431; also: nearly all actives have a fitted effect of over 55% in size
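HEK-293-derived GP2 cells expressing PTHR1 and a GloSensor cAMP reporter, 3,000/well, plated overnight, given luciferin plus IBMX (each 0.5 mM as added) for 1 h at 37 °C, then compound for 1 h at 37 °C. Luminescence was read after 15 min at room temperature.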
MBNL1 TRFRET = blocks human MBNL1 binding to CUG repeat RNA, TR-FRET validation; Potency, µM (top dose mostly 57.6 µM), usual class: inhibitors; shares compounds with MBNL1-CUG inh; 140 tested, 50% active; AID 493199; TR-FRET MBNL1-His / biotin-(CUG)12 binding, 60 min
MBNL1 AlphaScrn = blocks MBNL1 binding to (CUG)12 RNA in AlphaScreen. Potency, µM (top dose mostly 57.7 µM), hits mostly inhibitors. shares compounds with MBNL1-CUG inh. AlphaScreen MBNL1-His / biotin-(CUG)12 binding. 140 tested, 30% active
Menin-MLL HTRF = MBNL1-CUG RNA binding inhibitor counterscreen activity; shares compounds with MBNL1-CUG inh; His-Menin/biotin-MLL peptide TR-FRET counterscreen; Potency, µM (highest dose often 57.6 µM), hits mostly inhibitors; 120 tested, 20% active; AID 651843
Large screens that a line does not name were inactive (follow-up assays come after a bar, where shown). Unless noted, calls follow the shape of the dose curve; as a rule, active = well fitted curve in the direction sought with a large enough effect; inconclusive = small, poorly fitted or top-dose-only effect, or another doubt; inactive = no such curve, though single readings can be large; an effect the other way counts as inactive or inconclusive.

CN1C[C@H](CNC(=O)OCc2ccccc2)C[C@H]2c3cccc4c3c(cn4C)C[C@@H]21	none (no result: D3 antag, DRD3 agonist, MBNL1-CUG inh, a7 integrin act, PTHR1 ag)
CCCSc1cc(OC)c(CCN)cc1OC	none (no result: D3 antag, CBFb RUNX1 block, MBNL1-CUG inh, a7 integrin act, PTHR1 ag)
CCn1nc(-c2ccccc2)nc2c(=O)n(C)c(=O)nc1-2	D3 antag inconclusive, MBNL1-CUG inh inconclusive (no result: CBFb RUNX1 block) | MBNL1 TRFRET 0.52µM | MBNL1 AlphaScrn 0.26µM | Menin-MLL HTRF inactive
CCc1nc(N2CCNCC2)c(C#N)c2c1CSC(C)(C)C2	D3 antag -74
CN1C[C@H](CNC(=O)OCc2ccccc2)C[C@@H]2c3cccc4c3c(cn4C)C[C@H]21	D3 antag -117, MBNL1-CUG inh inconclusive (no result: a7 integrin act) | MBNL1 TRFRET inconclusive | MBNL1 AlphaScrn inconclusive
CCOC(=O)N1CCC(NC(=O)CCc2nc(C3=CCN(C)CC3)no2)CC1	MBNL1-CUG inh 10µM | MBNL1 TRFRET 8.2µM | MBNL1 AlphaScrn 3.7µM | Menin-MLL HTRF inconclusive
O=C1c2ccccc2C(=O)C1C(=O)C(c1ccccc1)c1ccccc1	none (no result: D3 antag, CBFb RUNX1 block, MBNL1-CUG inh, a7 integrin act, PTHR1 ag) | MBNL1 TRFRET inconclusive | MBNL1 AlphaScrn inconclusive | Menin-MLL HTRF inactive
CC(C)Cc1nc(N2CCNCC2)c(C#N)c2c1CCC2	D3 antag inconclusive (no result: MBNL1-CUG inh)
Cc1nnc2n1-c1ccc(Cl)cc1C(c1ccccc1Cl)=NC2	none (no result: D3 antag, CBFb RUNX1 block, MBNL1-CUG inh, a7 integrin act, PTHR1 ag)
Clc1ccc2c(c1)C(c1ccccc1Cl)=NCc1nnc(Br)n1-2	MBNL1-CUG inh 25µM | MBNL1 TRFRET inactive | MBNL1 AlphaScrn inactive | Menin-MLL HTRF inactive
O=C(Cn1c(=O)oc2cc(S(=O)(=O)N3CCCCCC3)ccc21)NCc1ccccc1Cl	none (no result: D3 antag, CBFb RUNX1 block, MBNL1-CUG inh, a7 integrin act)
Oc1ccc2c3c1O[C@H]1c4[nH]c5c(c4C[C@@]4(O)[C@@H](C2)N(CC2CC2)CC[C@]314)C[C@@]1(O)[C@H]2Cc3ccc(O)c4c3[C@@]1(CCN2CC1CC1)[C@H]5O4	none (no result: D3 antag, DRD3 agonist, MBNL1-CUG inh, a7 integrin act, PTHR1 ag) | MBNL1 TRFRET 16µM | MBNL1 AlphaScrn 11µM
Oc1ccc2c3c1O[C@H]1c4[nH]c5ccccc5c4C[C@]4(O)[C@H](C2)N(CC2CC2)CC[C@@]314	none (no result: D3 antag, DRD3 agonist, MBNL1-CUG inh, a7 integrin act, PTHR1 ag)
CS(=O)(=O)c1ccc(C(=O)C2C(=O)CCCC2=O)c([N+](=O)[O-])c1	none (no result: D3 antag, CBFb RUNX1 block, MBNL1-CUG inh, a7 integrin act, PTHR1 ag)
COC(=O)[C@@H]1[C@@H](O)[C@@]2(O)c3c(OC)cc(OC)cc3O[C@@]2(c2ccc(OC)cc2)[C@H]1c1ccccc1	none (no result: D3 antag, DRD3 agonist, MBNL1-CUG inh, a7 integrin act, PTHR1 ag)
C=CCBr	none (no result: D3 antag, DRD3 agonist, MBNL1-CUG inh, a7 integrin act, PTHR1 ag)
